Bioassay records as filed in PubChem BioAssay.
FMDV inh: antivirals against foot and mouth disease virus. AID 1159524. FMDV antiviral cell-based qHTS. Potency, µM (doses to about 57.9 µM), for the others: top-dose activity change, negative = inhibition, hits mostly inhibitors. 410,000 compounds, 1.2% hits; calls by dose curve; tested in HEK293T cells; note: read-out not given here; potency is the fitted concentration of half-maximal effect; nearly all actives have a fitted effect of over 45% in size
VACV mCherry inh: vaccinia inhibition (mCherry reporter) | Vaccinia virus mCherry reporter infection, fluorescence | Potency, µM (doses to about 36.5 µM), without a hit: top-dose activity change, negative = inhibition, most hits filed as inhibitors | 310,000 compounds, 0.63% hits; calls by dose curve; tested in A549 cells; note: potency is the fitted concentration of half-maximal effect; nearly all actives have a fitted effect of over 35% in size
Lassa entry inh: inhibitors of Lassa virus binding or cell entry | Potency, µM (highest dose often 37.9 µM), without a hit: at the highest dose activity change, negative = inhibition, actives largely listed as inhibitors | Lassa virus pseudotype entry inhibition, cell reporter | 300,000 compounds, 1.2% hits | AID 540256; calls by dose curve; tested in HEK293 cells; note: potency is the fitted concentration of half-maximal effect; nearly all actives have a fitted effect of over 50% in size
HCMV antiviral: blocks human cytomegalovirus replication; HFF cells, HCMV-luciferase reporter, 72 h; active compounds read low; activity change, negative = inhibition, % at 57.5 µM; 410,000 compounds, 4.5% hits; in the data active = activity change below about -60%; inconclusive = no clear call, values can overlap the other calls; inactive = above about -39%
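Luciferase read-out from HCMV-luciferase-infected HFFs (MOI 1 PFU/cell) 72 h post infection at 37C; compounds added after 16 h cell attachment; activity normalized between buffer-only basal and Salinomycin (10uM) inhibitor controls.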
Marburg entry inh: inhibitors of Marburg virus binding or cell entry; Marburg virus pseudotyped entry inhibition, cell reporter; Potency, µM (top dose mostly 37.8 µM), inactives show at the highest dose activity change, negative = inhibition, hits mostly inhibitors; 300,000 compounds, 1.8% hits; AID 540276; calls by dose curve; tested in HEK293 cells; note: potency is the fitted concentration of half-maximal effect
Vaccinia Venus: vaccinia inhibition (Venus reporter); Potency, µM (series often up to 36.5 µM), without a hit: at the top dose activity change, negative = inhibition, actives largely listed as inhibitors; 330,000 compounds, 0.46% hits; AID 720580; Vaccinia virus Venus reporter expression, fluorescence; calls by dose curve; tested in A549 cells; note: potency is the fitted concentration of half-maximal effect; nearly all actives have a fitted effect of over 30% in size
The depositor's hits bear a star; i = inactive; ? = inconclusive; / = not tested or not shown; [ ] = another dose, or the depositor's remark. Rows were chosen to be rich in hits. Some 6.5% of all compounds tested hit in one or more screens of this group. % is set by controls: 0 for no effect and ±100 for the full control effect.

SMILES	FMDV inh	VACV mCherry inh	Lassa entry inh	HCMV antiviral	Marburg entry inh	Vaccinia Venus
Cc1ccc(S(=O)(=O)N2CCN(Cc3ccccc3)CC2)c(C)c1N(C)S(=O)(=O)c1ccccc1	-28%	-25%	?	-81*	?	-19%
Cc1noc(C)c1COc1ccc(C(=O)NNC(=O)c2ccccc2O)cc1	14%	3.5µM*	-23%	-23	?	?
C=C[C@@H]1c2cccc(C)c2N(S(=O)(=O)c2ccc(C)cc2)[C@H](c2ccc(OC(C)=O)cc2)C1(C#N)C#N	-22%	-11%	/	-79*	/	-19%
COc1ccc(C2CC(=O)Oc3c(C(CCN4CCCC(C)C4)c4ccc(N(C)C)cc4)c(OC)cc(OC)c32)cc1 (configuration not stated)	-30%	?	/	-3	/	-11%
c1csc(CNc2ncnc3sccc23)c1	?	/	?	-79*	-29%	/
COc1ccc(C(=O)Nn2c(SCC(=O)c3ccc(Cl)cc3)nc3ccccc3c2=O)cc1	-28%	/	?	-17	?	/
Cc1ccc(N2CCN(c3c(CN4CCCC4)c(=O)oc4ccccc34)CC2)c(C)c1	-18%	-20%	?	-8	4%[46.1 µM]	-12%
CCOC(=O)Oc1c(OC)cc(C(=O)O[C@@H]2C[C@@H]3CN4CCc5c([nH]c6cc(OC)ccc56)[C@H]4C[C@@H]3[C@H](C(=O)OC)[C@H]2OC)cc1OC	0%	?	/	-68*	/	?
c1nc(NCc2ccc3c(c2)OCO3)c2[nH]cnc2n1	/	-13%	/	/	/	-15%
COc1cccc(/C=N/Nc2ccnc(=O)[nH]2)c1O	-11%	0.79µM*	?	-94*	?	?
Cc1ccc(C(=O)NCC(=O)OCC(=O)c2cccc3ccccc23)cc1	/	-16%	/	/	/	-12%
O=S(=O)(NCc1cccnc1)c1ccc(Br)c2ccccc12	29%	-7%	4%	-63*	-1%[46.1 µM]	-13%
N#Cc1c(NC(=O)CCCC(=O)O)sc2c1CCCCC2	0%	-9%	8.2µM*	-8	1.2µM*	3%
CCCC(=O)N(Cc1cc(=O)[nH]c2ccccc12)c1ccc(C)cc1C	-21%	/	/	17	/	/
CC(C)c1ccc(CN2C(=O)C(n3ccc4ccccc43)c3cc(F)ccc32)cc1 (configuration not stated)	/	/	/	3	/	/
O=c1c(-c2ccc(F)cc2)nc2cncnc2n1Cc1ccc(F)cc1	0%	/	/	/	/	/
Cn1ncc2c(N3CCN(c4ccccc4F)CC3)ncnc21	?	-23%	-5%[46.1 µM]	?	?	-12%
CCC(c1nnnn1Cc1ccccc1)N(Cc1ccco1)Cc1cc2cc(OC)ccc2[nH]c1=O (configuration not stated)	?	/	?	-2	-21%	-17%
O=C1[C@@H]2[C@H]3[C@H](O)[C@H](O)CC(=NOC[C@@H](O)COCc4ccco4)[C@@H]3CC[C@H]2C(=O)N1Cc1ccccc1	/	/	/	/	-4%[14.2 µM]	/
NS(=O)(=O)c1cccc(NC(=O)CSc2nn(-c3ccccc3)c(=S)s2)c1	?	?	?	-20	?	?
COc1ccc(C(=O)c2ccc(N(C)C)cc2)c2ccccc12	/	?	?	-77*	?	?
CCN(CCO)c1ccc(N=Nc2cc(C)[nH]n2)cc1	13µM*	-2%	?	-80*	?	-27%
COc1ccc(Cl)cc1NC(=O)Cn1c(=O)n(CCC(=O)NCc2ccc3c(c2)OCO3)c(=O)c2ccccc21	18%	-27%	-1%[46.1 µM]	-64*	-20%[46.1 µM]	-22%
O=C1CC(c2ccccc2Cl)CC(O)=C1C=Nc1ccccc1 (configuration not stated)	10%	-14%	?	-73*	-15%	-13%
c1csc(C2=Nn3c(nnc3-c3ccncc3)SC2)c1	-18%	/	-4%	-81*	-26%	-19%
SMILES	FMDV inh	VACV mCherry inh	Lassa entry inh	HCMV antiviral	Marburg entry inh	Vaccinia Venus
CC(=O)CCc1ccc(OCC(O)CNC2CCCc3ccccc32)cc1 (configuration not stated)	-9%	-16%	-11%	-73*	?	-15%
N#Cc1c(C#N)c(SSc2c(C#N)c(C#N)c(N)n2-c2ccccc2)n(-c2ccccc2)c1N	40µM*	-11%	21%	-4	?	0%
COc1ccccc1/C=C/C(C)=O	?	-7%	?	?	?	-6%
COc1ccc(CN(C(=O)Cc2c[nH]c3ccccc23)C(C(=O)NC2CCCCC2)c2ccc(C)o2)cc1 (configuration not stated)	38%	/	7.3µM*	?	7.3µM*	/
Cc1cc(C)n2nc(C(=O)N/N=C/c3ccccc3Cl)nc2n1	7%	-9%	-3%	69	?	-17%
N#CC1=C2SCN(c3ccc(F)cc3)CN2C(=O)CC1c1cccc(F)c1 (configuration not stated)	-2%	12%	/	-93*	/	0%
Cc1ccc(S(=O)(=O)CCC(=O)Nc2nc(-c3ccncc3)cs2)cc1	?	/	/	-10	/	/
CCOC(=O)c1ccc(CC2S/C(=C(\C#N)C(C)=O)NC2=O)cc1 (configuration not stated)	63%	22%	?	119	?	109%
O=c1cc(N2CCCCC2)c(-c2ccccc2)nn1Cc1ccccc1Cl	40µM*	/	?	-18	?	?
Cc1cc(C)c(S(=O)(=O)NCCCn2ccnc2)cc1C	88%	-19%	?	-13	3.5µM*	-12%
Cc1nc(NCCCn2ccnc2)c2ccccc2n1	-8%	-14%	17%	-8	-24%	-10%
CC1CCN(C(=S)Nc2ccc(SC(F)F)cc2)CC1	25%	-26%	-8%	-37	-24%	-15%
COc1ccc(-c2csc(NC(=O)c3ccccc3S(C)(=O)=O)n2)cc1	25µM*	i	?	?	?	-7%
O=C(NNC1OC(CO)C(O)C(O)C1O)c1cccnc1 (configuration not stated)	-3%	-7%	8%	-62*	-2%[14.2 µM]	1%
COc1ccc2c(Sc3ccc(Cl)cc3)c(C(=O)N3CCC(C)CC3)[nH]c2c1	91%	-16%	-28%[46.1 µM]	36	22%[46.1 µM]	-10%
CCc1ccc(NC(=O)CCS(=O)(=O)c2ccc(Br)cc2)cc1	-3%	/	/	-62*	/	/
COc1cccc(CNC(=O)CSc2nnc(C)c3c(C)n(-c4ccccc4)nc23)c1OC	?	i	-2%[46.1 µM]	-19	/	-7%
COC(=O)C1=C(C)N(Cc2cccc(C(F)(F)F)c2)C(=NCc2ccc(C(F)(F)F)cc2)NC1c1ccc(C(F)(F)F)cc1 (configuration not stated)	/	/	/	-101*	/	/
CN1C(=O)C2=NC(C3CCCC3)=NC2N(C)C1=O (configuration not stated)	/	/	/	/	68%	/
COc1cc2cc(CN(CCc3cccc(C)c3)C(=S)NCCCN(C)C)c(=O)[nH]c2cc1OC	-19%	i	?	-90*	?	-26%
Cc1ccc(CN2CCC(CNC(=O)Nc3c(C)cccc3C)C2)cc1 (configuration not stated)	-17%	-15%	22%[46.1 µM]	-5	2%[46.1 µM]	-9%
COC(=O)c1ccc(COc2cc(O)c3c(c2)OC(C)(C)CC3=O)cc1	-21%	-17%	-6%	-8	-9%	-10%
CCCCNC(=O)[C@@H]1CC=C[C@@H]2CCN(Cc3ccccc3)C(=O)[C@@H]21	/	-18%	/	/	/	-9%
COC(=O)[C@@H]1CC23C(=NC(c4ccc([N+](=O)[O-])cc4)=C(C(F)(F)F)[C@@H]2N(C)c2ccccc23)N1C(C)=O (some centres not stated)	/	/	/	/	8%[14.2 µM]	/
